Compound activity as filed in PubChem.
APP 5UTR inh – APP translation inhibition. SH-SY5Y APP 5'UTR-luciferase reporter, luminescence. inhibition, % at 2 µM. 190,000 tested, 0.82% active;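 active = inhibition above a set limit, derived from the sample mean plus 3 SD, cut at about 45% in these data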
Ba/F3 V617F tox – loss of viability in JAK2V617F-driven Ba/F3 cells. 220,000 tested, 1.1% active. Ba/F3 EpoR-JAK2V617F viability, ATP luminescence. AID 1446. inhibition, % at 5.6 µM;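 active = inhibition above the campaign mean plus 3 SD over all tested compounds, cut at about 24% in these data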;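 note: cytokine-independent growth of Ba/F3 cells driven by EpoR plus mutant JAK2; 0% = DMSO-treated cells and 100% = JAK inhibitor I control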
BaF3 parental – parental Ba/F3 viability inhibition as JAK2V617F counter-screen; inhibition, % at 5.6 µM; CellTiter-Glo ATP luminescence; 220,000 tested, 1.1% active; AID 1486;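 active = inhibition above a per-campaign cutoff, the mean inhibition of all tested compounds plus 3 SD, cut at about 27% in these data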;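 note: 0% = DMSO wells and 100% = JAK Inhibitor I control wells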
KLF5 inhibitor – inhibitors of KLF5 expression | inhibition, % at 5 µM | DLD-1 KLF5 promoter-luciferase reporter, luminescence | AID 1700 | 290,000 tested, 0.23% active;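 active = inhibition above a per-plate limit of that plate's mean compound inhibition plus 3 SD, cut at about 60% in these data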;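 note: 0% = DMSO wells and 100% = LY294002 at 200 µM; higher means less KLF5 promoter-driven luciferase light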
IEC-6 tox – kills IEC-6 intestinal cells in KLF5 counter-screen; IEC-6 cytotoxicity, luminescence viability; AID 1825; inhibition, % at 5 µM; 290,000 tested, 0.78% active; in the data active = inhibition above about 22%;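 note: 0% = plate median of test compound wells and 100% = cytotoxic reference compound wells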
An asterisk follows results filed as active; . = no result shown. Only some compounds are listed: those with a hit (about 1.9% of all), similar ones and a draw of the others.

SMILES	APP 5UTR inh	Ba/F3 V617F tox	BaF3 parental	KLF5 inhibitor	IEC-6 tox
S=C(Nc1ccc(Cl)cc1)c1nc2ccccc2s1	-65	-2	-1	-25	0
O=c1[nH]cnc(O)c1N=Nc1ccccc1	.	.	.	-26	-5
CCCCn1c(=N)n(CC(O)COc2ccccc2)c2ccccc21 (stereo unspecified)	1	4	7	-10	1
c1cncc(CSc2ccc(-c3cccs3)nn2)c1	-50	6	46*	-59	11
COc1ccc(NC(=O)CN(c2ccccc2F)S(=O)(=O)c2ccc(C)cc2)cc1	.	.	.	-13	-9
CC1CCc2cc(F)ccc2N1C(=O)c1ccc2c(c1)OCO2 (stereo unspecified)	-10	32*	36*	-1	6
O=C(CNS(=O)(=O)c1ccccc1)N/N=C/c1ccccc1[N+](=O)[O-]	.	.	.	-27	4
CN1CCc2c(sc3c2C(=O)NC(c2ccco2)N3)C1 (stereo unspecified)	15	-2	30*	-8	8
Cc1ccc(C(=O)NCC#N)cc1	-2	-1	8	-21	-10
Cc1cc(=O)[nH]c(SCC(=O)/C=C2\N(C)c3ccccc3C2(C)C)n1	6	67*	62*	-8	5
O=C(CSc1nnnn1C1CCCCC1)Nc1ccccc1F	-16	-4	3	-2	11
Cc1c(C(=O)N/N=C/c2ccccc2)[nH]c2ccc(Cl)cc12	52*	4	4	-33	7
COc1ccc(-c2csc(C3=C(O)CN(CCCN4CCCC4=O)C3=N)n2)cc1OC	-41	3	6	-12	-9
Cc1cccc2nc(COc3ccc(-c4ccccc4)cc3)cn12	-39	44*	38*	-27	2
O=C(N/N=C/c1cccnc1)c1ccc(NC(=O)C(c2ccccc2)c2ccccc2)cc1	70*	2	2	-23	-5
C=C(C)COc1ccc(-c2ncncc2-c2ccc(Br)cc2)c(O)c1	.	.	.	6	-8
O=C(N/N=C/c1cc(Cl)ccc1O)C(=O)Nc1ccccc1OC(F)(F)C(F)F	60*	0	5	-6	2
CC(=O)C1=NN(c2ccccc2)C(c2cccs2)N1c1ccc(N(C)C)cc1 (stereo unspecified)	-10	81*	70*	-87	8
CCOC(=O)N/N=C/c1ccc(N(CC)CC)cc1O	27	3	4	-32	2
CCOc1ccc(N(CC(=O)Nc2ccccc2C)S(=O)(=O)c2c(C)noc2C)cc1	66*	78*	54*	28	63*
COC(=O)c1ccc(C2C(C#N)=C(N)Oc3cc(N)ccc32)cc1 (stereo unspecified)	.	.	.	3	-3
CC(=O)c1cnc(Nc2nc(C)c3ccc(C)cc3n2)nc1C	2	-2	0	-21	-1
O=C(CCc1nnc2n(CCc3ccccc3)c(=O)c3ccccc3n12)NCCCN1CCCCC1	.	.	.	-16	-9
COc1cc2c(cc1OC)C(c1cccc(Br)c1)CC(=O)N2 (stereo unspecified)	.	.	.	-36	2
CCCCC(=NCCc1c(C)[nH]c2ccc(OC)cc12)C1=C(O)CC(c2ccccc2)CC1=O (stereo unspecified)	78*	-3	4	9	1
SMILES	APP 5UTR inh	Ba/F3 V617F tox	BaF3 parental	KLF5 inhibitor	IEC-6 tox
O=C(CN(CC1CCCO1)C(=O)c1nsc(Cl)c1Cl)NC1CCCC1 (stereo unspecified)	9	-1	1	-9	-2
CC(CCCC(C)(C)O)CC1C2=C(CCCC2=O)OC2=C1C(=O)CCC2 (stereo unspecified)	-7	-1	5	-29	-1
CCCc1nnc(NC(=O)CCC(=O)NCCc2ccc(OC)c(OC)c2)s1	73*	-3	-4	-32	-1
O=C(c1ccc(Br)o1)N(Cc1ccccc1)c1ccccn1	1	1	7	-1	-2
Cc1c(C(=O)Nc2cccc([N+](=O)[O-])c2)cnn1-c1ccccc1	.	.	.	-154	-3
CN(C)CCCNC(=O)c1ccccn1	-3	-4	1	7	2
COc1ccc(C2=NOC(C(=O)NCc3ccccn3)C2)cc1OC (stereo unspecified)	-23	-3	2	-13	4
O=C(NCc1cccnc1)c1ccc(NC(=O)c2ccco2)cc1	0	-4	2	-39	4
CC(=O)OCCCCCCCCCCC[N+]1(C)CCCCC1	-19	25*	51*	-4	-4
COCCNC(=O)NC1(C(F)(F)F)Oc2ccc(Cl)cc2O1 (stereo unspecified)	31	46*	39*	-32	11
Cc1cc(NC(=O)c2nn(C)c(C)c2Br)no1	.	.	.	-86	5
CCOC(=O)c1c(NC(C)=O)sc2c(O)cccc12	55*	1	4	-6	-3
CC(=O)c1ccc(NC(=O)CSc2ccc3nnc(-c4cccnc4)n3n2)cc1	5	0	6	-14	-8
C/C(=N\S(=O)(=O)c1ccc(C)cc1)N1CCCCC1	-2	1	80*	-20	0
OCCCNC(=S)Nc1ccc2nc(-c3ccccn3)c(-c3ccccn3)nc2c1	0	85*	71*	-44	-1
Cc1cc(NC(=S)N(CCCN2CCN(C)CC2)Cc2ccco2)ccc1Cl	-16	35*	27*	-16	-5
O=C(COc1ccc(S(=O)(=O)Nc2ccccc2)cc1)NCc1ccncc1	14	-5	54*	-3	-5
Cc1[nH][nH]c(=O)c1C(c1c(C)[nH][nH]c1=O)c1cn(Cc2ccccc2Cl)c2ccccc12	49*	1	2	-2	-1
Cc1ccc(NC(=O)Nc2ccon2)cc1	.	.	.	-82	0
CCCC[n+]1ccn(-c2nc3ccccc3nc2[N-]S(=O)(=O)c2cccs2)c1	.	98*	86*	19	18
COc1cccc(N/C(N)=N/c2nc(CSc3ccccn3)cc(=O)[nH]2)c1	89*	1	10	1	-9
O=C(C[n+]1cc(-c2ccc(F)cc2)n2c1CCC2)c1cccs1	.	11	29*	-54	-5
COc1cc(C(C[N+](=O)[O-])c2c(N)n(C)c(=O)n(C)c2=O)ccc1O (stereo unspecified)	-2	-1	3	-15	-1
COC(=O)CS(=O)(=O)c1nnc([C@H](Cc2ccccc2)NC(=O)OC(C)(C)C)o1	23	-3	1	-14	1
O=C(Nc1ncc(Cc2ccc(SC(F)F)cc2)s1)c1ccc(OC(F)F)cc1	94*	-4	3	0	5
COc1cc(C(=O)O/N=C2\C=CC(=O)C(C)=C2)cc(OC)c1OC	0	49*	32*	-17	-2
Cc1ccc(NC(=O)C2CCN(S(=O)(=O)c3ccc4c(c3)CCCC(=O)N4)CC2)c(Br)c1	.	.	.	-9	2
CC(C)n1cc(/C=C/c2cc[n+](C)cc2)c2ccccc21	.	.	.	-12	10
CC(Oc1ccc2ccc(=O)oc2c1)C(=O)NC1CCN(Cc2ccccc2)CC1 (stereo unspecified)	.	.	.	-7	3
CCOC(=O)N1CCN(Cc2ccc(OCC(O)CN3CCCCC3)cc2)CC1 (stereo unspecified)	.	.	.	-10	-4
